Laboratory results published in PubChem BioAssay.
Activity calls are given as the source filed them.

Assays:
[1] = tested on: Plasmodium falciparum Sir2 (PF13_0152, Sir2A); experiment: Plasmodium falciparum Sir2A binding compounds – biochemical, small-molecule microarray, 635 nm fluorescence, primary screen (AID 1098); conditions: fluorescence 635 nm, higher = more signal;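 further: score merges spot fluorescence intensity with its signal-to-noise ratio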
[2] = probe aDKK1 binding to arrayed compounds – biochemical, biotinylated probe, 635/667 nm fluorescence, primary screen (AID 1099); conditions: small-molecule microarray, higher = more signal;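 further: score merges 667nm spot fluorescence with signal to noise across triplicate slides; reference of the scale not given here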
[3] = probe aCHRDL2 binding to arrayed compounds – biochemical, biotinylated probe, 635/667 nm fluorescence, primary screen (AID 1100); conditions: small-molecule microarray, higher = more signal
[4] = change in splice reporter luminescence, either direction, cell-based, HEK293, spliceosome inhibition project, primary screen (AID 1101); conditions: HEK293 splicing luciferase reporter, 24 h, higher = more signal, called active from +8 up or from −8 down;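 further: HEK293 cells carrying a splicing-competent luciferase reporter gene; test concentration not given here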
[5] = molecular target: Fibroblast growth factor 10 (Homo sapiens) (UniProt O15520); experiment: compounds binding fibroblast growth factor 10 – biochemical, small-molecule microarray, 635 nm fluorescence, primary screen (AID 1102); conditions: FGF10 binding, fluorescence 635 nm, higher = more signal
[6] = tested on: glycogen synthase kinase-3 (GSK3A per assay name; protocol says GSK3B); experiment: compounds binding glycogen synthase kinase-3 – biochemical, small-molecule microarray, 635 nm fluorescence, GSK3A, primary screen (AID 1103); conditions: fluorescence 635 nm, higher = more signal; further: the record names both GSK3A and GSK3B
[7] = molecular target: Epidermal growth factor receptor (Homo sapiens) (UniProt P00533); experiment: compounds binding epidermal growth factor receptor – biochemical, small-molecule microarray, 635 nm fluorescence, primary screen (AID 1104); conditions: EGFR binding, higher = more signal;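 further: score merges 667 nm emission intensity with spot signal to noise over triplicate slides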
[8] = molecular target: Follistatin-related protein 3 (Homo sapiens) (UniProt O95633); experiment: compounds binding follistatin-related protein 3 – biochemical, small-molecule microarray, 635 nm fluorescence, primary screen (AID 1105); conditions: FSTL3 binding, higher = more signal;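 further: score merges emission near 667 nm and signal to noise per printed spot across three slides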
[9] = molecular target: Dickkopf-related protein 1 (Homo sapiens) (UniProt O94907); experiment: small molecules binding DKK1 protein – biochemical, small-molecule microarray, 635 nm fluorescence scan, primary screen (AID 1106); conditions: higher = more signal;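 further: score merges emission near 667 nm with signal to noise over three replicate slides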
[10] = tested on: Inhibin beta A chain (activin A); experiment: small molecules binding activin A – biochemical, small-molecule microarray, 635 nm fluorescence scan, primary screen (AID 1107); conditions: INHBA, higher = more signal;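 further: mouse activin A protein probed at 4.33 µg/mL on printed slides; score merges bound-protein fluorescence near 667 nm with spot signal-to-noise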

Chain of Follistatin-related protein 3 (Homo sapiens) (O95633 whole entry, looked up): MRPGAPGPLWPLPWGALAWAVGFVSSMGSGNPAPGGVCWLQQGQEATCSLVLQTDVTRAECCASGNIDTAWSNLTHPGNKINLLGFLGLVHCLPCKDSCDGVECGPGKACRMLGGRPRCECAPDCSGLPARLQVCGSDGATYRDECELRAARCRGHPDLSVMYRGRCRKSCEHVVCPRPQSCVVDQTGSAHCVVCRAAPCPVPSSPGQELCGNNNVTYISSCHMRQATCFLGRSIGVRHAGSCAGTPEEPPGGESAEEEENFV
Chain of Fibroblast growth factor 10 (Homo sapiens) (O15520 whole entry, looked up): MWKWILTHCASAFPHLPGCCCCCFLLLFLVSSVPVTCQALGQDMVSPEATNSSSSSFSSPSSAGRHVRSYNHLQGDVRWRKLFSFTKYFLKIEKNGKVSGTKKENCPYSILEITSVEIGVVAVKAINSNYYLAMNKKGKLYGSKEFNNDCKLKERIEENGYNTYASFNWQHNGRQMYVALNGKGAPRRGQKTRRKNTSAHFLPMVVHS
Chain of Epidermal growth factor receptor (Homo sapiens) (P00533 whole entry, looked up): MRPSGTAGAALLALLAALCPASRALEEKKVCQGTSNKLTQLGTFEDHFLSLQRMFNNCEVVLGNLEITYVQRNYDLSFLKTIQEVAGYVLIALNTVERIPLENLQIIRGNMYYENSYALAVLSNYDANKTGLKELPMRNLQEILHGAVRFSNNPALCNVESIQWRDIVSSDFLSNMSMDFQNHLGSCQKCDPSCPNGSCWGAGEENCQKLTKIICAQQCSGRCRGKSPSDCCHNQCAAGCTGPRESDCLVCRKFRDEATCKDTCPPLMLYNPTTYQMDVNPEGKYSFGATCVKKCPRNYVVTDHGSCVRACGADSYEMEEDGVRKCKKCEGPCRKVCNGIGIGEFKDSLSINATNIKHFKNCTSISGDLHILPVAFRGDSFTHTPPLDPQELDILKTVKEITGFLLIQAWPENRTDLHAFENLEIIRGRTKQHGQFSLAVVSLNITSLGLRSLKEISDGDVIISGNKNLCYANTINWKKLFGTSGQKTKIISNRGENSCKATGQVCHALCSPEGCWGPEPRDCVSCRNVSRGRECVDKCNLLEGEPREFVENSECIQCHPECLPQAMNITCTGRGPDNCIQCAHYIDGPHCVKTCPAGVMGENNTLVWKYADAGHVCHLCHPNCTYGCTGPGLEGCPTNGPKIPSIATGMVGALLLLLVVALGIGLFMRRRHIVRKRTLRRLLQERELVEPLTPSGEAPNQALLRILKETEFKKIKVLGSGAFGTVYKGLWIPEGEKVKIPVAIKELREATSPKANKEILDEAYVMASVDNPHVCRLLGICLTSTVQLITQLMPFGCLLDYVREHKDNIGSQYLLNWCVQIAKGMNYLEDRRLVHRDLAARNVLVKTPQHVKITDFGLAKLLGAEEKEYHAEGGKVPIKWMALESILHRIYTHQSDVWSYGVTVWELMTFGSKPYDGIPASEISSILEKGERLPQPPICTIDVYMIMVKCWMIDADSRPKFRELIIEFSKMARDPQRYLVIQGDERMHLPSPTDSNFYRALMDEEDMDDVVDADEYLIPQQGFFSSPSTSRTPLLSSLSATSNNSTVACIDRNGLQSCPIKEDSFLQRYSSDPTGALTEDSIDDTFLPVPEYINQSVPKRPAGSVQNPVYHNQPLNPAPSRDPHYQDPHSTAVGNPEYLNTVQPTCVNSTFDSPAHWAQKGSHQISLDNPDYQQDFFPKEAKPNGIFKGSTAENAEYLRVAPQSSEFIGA
Chain of Dickkopf-related protein 1 (Homo sapiens) (O94907 whole entry, looked up): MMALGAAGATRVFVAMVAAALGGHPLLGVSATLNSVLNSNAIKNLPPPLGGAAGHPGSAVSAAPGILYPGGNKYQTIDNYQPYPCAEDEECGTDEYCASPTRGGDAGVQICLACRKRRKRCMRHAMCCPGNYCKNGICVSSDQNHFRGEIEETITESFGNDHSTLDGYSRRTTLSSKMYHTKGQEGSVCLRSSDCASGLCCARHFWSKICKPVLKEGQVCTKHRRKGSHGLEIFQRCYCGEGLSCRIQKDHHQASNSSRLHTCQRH

Compound	composite z-score [1]	composite z-score [2]	composite z-score [3]	z-score [4]	composite z-score [5]	composite z-score [6]	composite z-score [7]	composite z-score [8]	composite z-score [9]	composite z-score [10]
[N-]=[N+]=NCc1ccccc1[C@H]1OC(c2ccc(OCCCO)cc2)=N[C@@]1(Cc1ccccc1)C(N)=O	1.51	1.19	0.947	-0.312 (inactive)	0.923	0.644	-0.43	0.546	-0.952	0.669
O=C1OCC=C[C@H]2OC34C=CCN(CCN5CCOCC5)C(=O)[C@H]3N(CCCCCO)C(=O)[C@@H]4[C@@H]12 (stereo not given in full)	1.35	-0.284	-0.227	0.636 (inactive)	-0.736	-0.0692	-0.411	-0.412	-0.24	0.77
COc1ccc(C#Cc2ccc3c(c2)[C@]2(C(=O)N3)[C@H](C(=O)O)[C@H]3C(=O)O[C@H](c4ccccc4)[C@H](c4ccccc4)N3[C@@H]2c2ccc(OCCO)cc2)cc1	1.48	0.192	0.296	-0.825 (inactive)	0.929	0.984	0.45	0.486	0.195	-0.159
COCCOC(=O)N1C(=O)[C@@]2(c3cc(C#Cc4ccc(OC)cc4)ccc31)[C@H](c1ccc(OCCO)cc1)N1[C@H](c3ccccc3)[C@H](c3ccccc3)OC(=O)[C@H]1[C@@H]2C(N)=O	1.27	0.654	0.608	-0.372 (inactive)	1.25	1.32	0.711	1.43	0.853	0.48
[N-]=[N+]=Nc1ccccc1[C@H]1OC(c2ccc(OCCCO)cc2)=N[C@@]1(Cc1ccccc1)C(=O)NCc1ccccc1	0.427	0.243	0.712	-1.72 (inactive)	0.776	1.12	-0.0565	0.643	0.865	0.774
NC(=O)NCC#Cc1ccc2c(c1)[C@]1(C(=O)N2)[C@H](c2ccc(O)cc2)N2[C@H](c3ccccc3)[C@H](c3ccccc3)OC(=O)[C@H]2[C@@H]1C(N)=O	0.855	0.431	0.55	-0.278 (inactive)	-0.0652	-1.08	-0.341	-0.934	-0.343	0.286
C=CC[C@]1(C(=O)N(C)C)N=C(c2ccc(OCCCO)cc2)O[C@H]1c1ccccc1	1.05	0.135	0.953	-1.04 (inactive)	1.21	0.254	-0.489	0.479	-0.228	0.832
CC(C)NC(=O)[C@@H]1c2ccccc2C(=O)N(Cc2cc(C(F)(F)F)cc(C(F)(F)F)c2)[C@H]1c1ccc(CO)cc1	0.46	0.178	0.226	0.0833 (inactive)	0.312	0.811	-0.0125	0.504	0.307	0.325
NC(=O)NCC#Cc1ccc2c(c1)[C@]1(C(=O)N2)[C@H](c2ccc(OCCO)cc2)N2[C@H](c3ccccc3)[C@H](c3ccccc3)OC(=O)[C@H]2[C@@H]1C(=O)N1CCN(c2ncccn2)CC1	0.664	-0.356	-0.417	-0.115 (inactive)	0.621	0.0283	0.231	0.232	0.209	1.29
COC(=O)[C@@]1(Cc2ccc(F)cc2)[C@H]2c3cc(C(=O)N4CCCC4)n(Cc4ccccc4)c3C[C@H]2CN1C(=O)c1ccccc1	0.122	0.411	1.28	-2.67 (inactive)	0.674	0.376	0.231	0.761	-0.401	0.628
O=C1C2C=CC(C(O)c3cccc4ccccc34)N(Nc3ccccc3)C2C(=O)N1c1ccccc1 (stereo not given)	1.54	1.33	0.945	-0.272 (inactive)	1.09	1.28	0.346	1.43	0.0156	1.15
CC(C)(C)N1CC=CC23O[C@@H]4C=CCCOC(=O)C4[C@H]2C(=O)N(CCCO)[C@@H]3C1=O (stereo not given in full)	-0.992	1.43	-0.0642	-1.1 (inactive)	-0.681	-0.764	-0.608	-0.788	-0.0177	1.38
C[C@@H]1ON(c2ccccc2)[C@H](c2ccccc2)[C@H]1C(=O)N1C(=O)OC[C@H]1Cc1ccccc1	0.342	-0.327	-0.503	-0.34 (inactive)	0.423	0.149	0.569	0.697	0.471	0.106
C=CCNC(=O)[C@@H]1[C@H]2C(=O)O[C@H](c3ccccc3)[C@H](c3ccccc3)N2[C@H](c2ccc(O)cc2)[C@@]12C(=O)Nc1ccc(C#CCCO)cc12	1.84	-0.25	0.216	-0.831 (inactive)	-0.861	-1.07	-0.949	-0.459	0.0119	-0.348
Cc1ccccc1C(O)C1C=CC2C(=O)N(Cc3ccccc3)C(=O)C2N1n1cnnc1 (stereo not given)	0.996	0.363	0.118	-0.512 (inactive)	0.517	0.644	-0.126	0.834	0.189	0.837
CCCCC(O)C1C=CC2C(=O)N(Cc3ccccc3)C(=O)C2N1n1cnnc1 (stereo not given)	0.769	-0.0884	0.213	-0.75 (inactive)	0.303	0.144	0.188	0.412	0.178	1.05
COc1ccc([Si](C)(C)[C@@H]2[C@@H](CCO)O[C@]3(C(=O)N(Cc4ccccc4)c4ccc(N5CCCCC5=O)cc43)[C@H]2C)cc1	0.883	-0.107	-0.0137	-4.14 (inactive)	0.959	1.1	0.197	0.962	0.218	0.796
CC1CC/C=C\[C@H]2OC34C=CCN(c5ccc(Cl)cc5)C(=O)[C@H]3N(C(CO)C(C)C)C(=O)[C@]4(C)C2C(=O)O1 (stereo not given in full)	1.86	-0.0977	0.281	0.323 (inactive)	-0.0355	-0.364	-0.799	-0.786	-0.717	0.813
C#CCOC(=O)N[C@H](C=CCCCC)c1ccccc1	-0.257	0.326	0.942	-0.341 (inactive)	0.605	0.35	0.241	-0.484	-0.352	0.983
NC(=O)NCC#Cc1ccc2c(c1)[C@]1(C(=O)N2)[C@H](c2ccc(OCCO)cc2)N2[C@H](c3ccccc3)[C@H](c3ccccc3)OC(=O)[C@H]2[C@@H]1C(=O)N1CCCCCCC1	1.72	2.51	1.17	0.238 (inactive)	1.5	1.27	1.71	1.64	2.25	1.5
COC(=O)[C@]1(Cc2ccccc2N=[N+]=[N-])N=C(c2ccc(OCCCO)cc2)O[C@@H]1c1ccccc1	1.12	0.974	1.12	9.3 (active)	-0.261	0.196	-0.355	-0.105	-0.932	0.897
COCCOC(=O)N1C(=O)[C@@]2(c3cc(C#CC4(O)CCCCCC4)ccc31)[C@H](C(=O)N1CCN(c3ncccn3)CC1)[C@H]1C(=O)O[C@H](c3ccccc3)[C@H](c3ccccc3)N1[C@@H]2c1ccc(O)cc1	1.27	-0.127	0.227	-0.756 (inactive)	0.45	0.235	0.152	0.321	0.0884	0.921
